This note sets out measurements from PubChem BioAssay AID1852 (Sanford-Burnham Center for Chemical Genomics, 2009).

Molecules are shown by their SMILES. The campaign covered roughly 2,500 compounds. About 1,100 (44%) were called active. So high a share suggests a set chosen from earlier hits. The list shows a part of the results. Values without a mark were called inactive.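 How the source made its calls: active means inhibition above 50% at 4 µM in the single-point screen; inactive means inhibition of 50% or less.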

A short description of this assay: blockers of TNF-a NF-kB luciferase induction – cell-based, HEK293T NF-kB-Luc, luminescence, selectivity assay for NOD1/NOD2 signaling inhibitor project, primary screen (AID 1852). As to conditions: TNF-a induced, 14 h, at 4 µM, active compounds read high.
Usually inhibition stands for the change of the read-out against control, counted positive when it falls. As to `NC(=O)c1sc2nc3c(c(-c4ccccc4)c2c1N)CCC3`, the inhibition is 96.6% (active).
Take `COc1cc2c(cc1OC)C(c1ccc(-c3cc(Cl)ccc3Cl)o1)=NCC2`: the inhibition is 26.5%.
The same measure for `O=C(Nc1nc2ccc([N+](=O)[O-])cc2s1)c1ccc(S(=O)(=O)N2CCCc3ccccc32)cc1`: 68.8% (active); for `O=C(N/N=C\c1c(O)ccc2ccccc12)c1cncc(Br)c1`: 54.9% (active); for `CCOC(=O)c1c(NC(=S)NCCc2ccccc2)sc2c1CC(C(C)C)OC2` (configuration not stated): 82.3% (active).
Then `O=C(c1cc2nc(-c3ccc(F)cc3)cc(C(F)(F)F)n2n1)N1CCCCC1c1cccnc1` (configuration not stated), with 34.3%.
`COc1ccc(CN(C)S(=O)(=O)c2nnc(NC(=O)c3cccc(F)c3)s2)cc1`: the inhibition was 29.9%.
In the case of `COc1ccccc1-c1nnc(SCC(=O)Nc2nc(-c3ccccc3)cs2)n1C`, the inhibition is 31.2%.
Then `CSC(=S)N/N=C/c1ccc(Br)cc1`, with 3.9%; and `Cc1ccc(C(=O)NC(=S)N(C)C2CCCCC2)cc1Br`, with 106% (active); and `Cc1ccc(/C=C/c2ccc(N(C)C)cc2)[n+](C)c1`, with 28.5%.
The same measure for `C=CCSc1nsc(NC(=O)Nc2cccc(C(C)=O)c2)n1`: 85.2% (active); for `COc1ccccc1[C@@H]1C(c2cccc(C)c2)=NN(c2ccccc2)[C@H]1C(=O)N1CCOC1=O`: -11.7%.
Consider `Cc1c(C(=O)Nc2nonc2-c2ccc(F)cc2)oc2ccc(F)cc12`, for which the inhibition is 77.4% (active).
Take `O=c1cc(CSc2nnc(-c3cccs3)n2Cc2ccccc2)nc2sc3ccccc3n12`: the inhibition is 88.7% (active).
Then `CC(=O)Nc1nc(C)c(-c2csc(Nc3cccc([N+](=O)[O-])c3)n2)s1`, with 24.8%.
Consider `O=C(CSc1nc2nc(-c3cccs3)cc(C(F)(F)F)c2c(=O)[nH]1)Nc1c(F)c(F)c(F)c(F)c1F`, for which the inhibition was 92.5% (active).
The same measure for `Cc1ccc(NC(=O)c2cc(=O)c3ccccc3o2)cc1S(=O)(=O)N1CCCCC1`: 23.9%; for `CC(/C=C1\SC(=O)N(CCCC(=O)O)C1=O)=C\c1ccccc1`: 79.5% (active); for `CC1CC(=O)N(c2ccc(NCCc3ccccc3)c([N+](=O)[O-])c2)C1=O` (configuration not stated): -4.9%.
Then `Cc1ccc(Nc2nc(N)nc(CCl)n2)cc1`, with -3.9%.
Regarding `CCS(=O)(=O)c1ccc2oc(SCC(=O)NC3CCCC(C)C3C)nc2c1` (configuration not stated), the inhibition was 15.3%.
Then `O=C(CCCn1c(=S)[nH]c2cc3c(cc2c1=O)OCO3)N1CCN(c2ccc(Cl)cc2)CC1`, with 35.9%; and `CCOC(=O)c1cc(C(=O)Nc2ccc(S(=O)(=O)Nc3ccc(OC)cc3)cc2)nn1C`, with 18.6%.
The same measure for `COCC1CCN(C(=O)c2cc(COc3ccc4ncccc4c3)on2)CC1`: 40.2%; for `Cc1ccc(NC2=C/C(=N\S(=O)(=O)c3cccs3)c3ccccc3C2=O)c(C)c1`: 102% (active); for `Cc1ccccc1Oc1cc(-n2ncc(Cl)c(Cl)c2=O)ncn1`: 103% (active).
On to `Cc1ccccc1C(=O)N1CCN(c2ccccn2)CC1`, for which the inhibition was 48.2%.
As for `c1ccc(N2CCN(c3ncnc4sc5c(c34)CCC5)CC2)cc1`, the inhibition was 57.1% (active).
For `CC[n+]1c(C=C2C=C(C)OC(C)=C2)sc2ccccc21`, the inhibition is 57.8% (active).
Then `Cn1c2ccccc2c(=O)c2c(=O)n(C3CCCCC3)c(-c3ccco3)nc21`, with 78.9% (active).
With `COc1cccc(Nc2nc(NCCO)c3ccccc3n2)c1`, the inhibition is 69.6% (active).
The same measure for `CC(=O)N1c2ccc(S(=O)(=O)N3CCC(C(=O)Nc4cccc(C)n4)CC3)cc2CC1C` (configuration not stated): 40.5%.
For `COc1ccccc1CN(Cc1nc2ccccc2c(=O)[nH]1)S(=O)(=O)c1ccc2ccccc2c1`, the inhibition is 92.1% (active).
The same measure for `Cc1ccc(NC(=O)COc2ccc(/C=C3/SC(=Nc4ccccc4)N(Cc4cccnc4)C3=O)cc2)cc1`: 14.5%; for `CC(=O)NCCC(=O)N1CCc2c([nH]c3ccccc23)C1c1cccc(Cl)c1` (configuration not stated): 6.2%.
Turning to `COc1ccc(Nc2nc(NCC3CCCO3)c3ccccc3n2)c(OC)c1` (configuration not stated), the inhibition is 31.4%.
For `Cc1cccnc1Nc1nc(-c2ccccn2)cs1`, the inhibition is 104% (active).
Then `CCN1/C(=C/c2sc(-c3ccccc3C)c[n+]2C)Sc2ccccc21`, with 95.5% (active); and `Cc1ccc(-n2nc3c(=O)n(CC(=O)NC(C)CCc4ccccc4)nc(C)c3c2C)cc1` (configuration not stated), with 50% (active); and `COc1ccc(C(=O)NC(=C(Cl)Cl)S(=O)(=O)c2ccc(C)cc2)cc1`, with -46.2%.
The same measure for `COC(=O)c1ccc2c(c1)C(C)(C)C(/C=C/c1ccccc1O)=[N+]2C`: -7.6%; for `Cc1ccc(S(=O)(=O)Nc2cc(C)c(O)cc2C)cc1`: 29.5%; for `CC(=O)NC(c1ccco1)c1ccc2cccnc2c1O` (configuration not stated): 26.6%.
In the case of `CCC(=O)Nc1ccc(C(=O)Cn2ncc(Cl)c(Cl)c2=O)cc1`, the inhibition was 56.5% (active).
With `COc1ccc(-c2cc(N)n(S(=O)(=O)c3c(F)c(F)c(F)c(F)c3F)n2)cc1OC`, the inhibition is 83.8% (active).
Then `CC(=O)Nc1ccc2nc(NC(=O)c3ccc([N+](=O)[O-])o3)sc2c1`, with 18.3%.
The same measure for `CCCCCCCCn1ccc(=N)cc1`: 62.3% (active); for `O=C(Nc1ccc(Cl)cn1)c1ccc(Br)c(S(=O)(=O)N2CCCCC2)c1`: 39.5%; for `COC(=O)c1sc(NC(=O)c2cc(-c3ccccc3)nc3ccccc23)c(C#N)c1C`: 75.2% (active).
Take `COc1ccc(OC)c(Nc2c3ccccc3nc3ccccc23)c1`: the inhibition was 20.8%.
Then `CC1(c2ccccc2)CC(C)(C)N2C(=O)/C(=C3\SC(=S)NC3=O)c3cccc1c32` (configuration not stated), with 84.3% (active); and `O=C(c1cnn(C(=O)c2ccc(O)cc2)c1)c1ccccc1O`, with 9.9%; and `Cc1ccc(NC(=O)c2ccccc2NS(=O)(=O)c2ccc(F)cc2)cc1S(=O)(=O)N1CCCCC1`, with 81.2% (active).
Then `N#CCc1ccc(NC(=O)c2ccc(CN3CCc4ccccc4C3)cc2)cc1`, with 58.1% (active); and `COc1ccc(Cc2noc(CN3CCN(Cc4cccc(Cl)c4)CC3)n2)cc1OC`, with 35.8%.
Then `CCc1ccccc1OCC(=O)Nc1nc(-c2cccnc2)cs1`, with 15.7%; and `O=C(CCl)N1c2ccccc2SCC1c1ccccc1` (configuration not stated), with 32.2%; and `CC(Oc1ccc(Br)cc1)C(=O)Nc1nc(-c2ccccn2)cs1` (configuration not stated), with 90.7% (active).
Take `COCCNC(=S)N(CCc1c(C)[nH]c2ccc(C)cc12)Cc1cc(OC)c(OC)c(OC)c1`: the inhibition was 19.3%.
Then `Cc1ccc(NC(=O)/C=C/c2ccc([N+](=O)[O-])s2)c(C)c1`, with 100% (active); and `O=C(COc1ccc2ccccc2c1)Nc1ccc(Br)cc1C(=O)O`, with -2.8%.
